From the supplement of paper PMC11624193, “Coupling cellular drug-target engagement to downstream pharmacology with CeTEAM” (Nature Communications, 2024)
Structures can show the parent of a compound that is named as a salt.

What follows are compounds tested against PARP1 L713F-nLuc biosensor (HCT116) (UniProt P09874) (assay: PARP1 L713F-nLuc/akaLuc ratio relative to DMSO control (biosensor stabilization) (fold change); higher = more PARP1 biosensor stabilization (target engagement / stabilizer), active = hit call of the paper). Conditions: stock concentration (mM; final µM = stock mM x 1): 10; 24 h;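 active = log2 fold change beyond 2 SD from the library mean after excluding viability outliers; inactive = within 2 SD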.
Chain of PARP1 L713F-nLuc biosensor (HCT116) (P09874 whole entry L713F, looked up): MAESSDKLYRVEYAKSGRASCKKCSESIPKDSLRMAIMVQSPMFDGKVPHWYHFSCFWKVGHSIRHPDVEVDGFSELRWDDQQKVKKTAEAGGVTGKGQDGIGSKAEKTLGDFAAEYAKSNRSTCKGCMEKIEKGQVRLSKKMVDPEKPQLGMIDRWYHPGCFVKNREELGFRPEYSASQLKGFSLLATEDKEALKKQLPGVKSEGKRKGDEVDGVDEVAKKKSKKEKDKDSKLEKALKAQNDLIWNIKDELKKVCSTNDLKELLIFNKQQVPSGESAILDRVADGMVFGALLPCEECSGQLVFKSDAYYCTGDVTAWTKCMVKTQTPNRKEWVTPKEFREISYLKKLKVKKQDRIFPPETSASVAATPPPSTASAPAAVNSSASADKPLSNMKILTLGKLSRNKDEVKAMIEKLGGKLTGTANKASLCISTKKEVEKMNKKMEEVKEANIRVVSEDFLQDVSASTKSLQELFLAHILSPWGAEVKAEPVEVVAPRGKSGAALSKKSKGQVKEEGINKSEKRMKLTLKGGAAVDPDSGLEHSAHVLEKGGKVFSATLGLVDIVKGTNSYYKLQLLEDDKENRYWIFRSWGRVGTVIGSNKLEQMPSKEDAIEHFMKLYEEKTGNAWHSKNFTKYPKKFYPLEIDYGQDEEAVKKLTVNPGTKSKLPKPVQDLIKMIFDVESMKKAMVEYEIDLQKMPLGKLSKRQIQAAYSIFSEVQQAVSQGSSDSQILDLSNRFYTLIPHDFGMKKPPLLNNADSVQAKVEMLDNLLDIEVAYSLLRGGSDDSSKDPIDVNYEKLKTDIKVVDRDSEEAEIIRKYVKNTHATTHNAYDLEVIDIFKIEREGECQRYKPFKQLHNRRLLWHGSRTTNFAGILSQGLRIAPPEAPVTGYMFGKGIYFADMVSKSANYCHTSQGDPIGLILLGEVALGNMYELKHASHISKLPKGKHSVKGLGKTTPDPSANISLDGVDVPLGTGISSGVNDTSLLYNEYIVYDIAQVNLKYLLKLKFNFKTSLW

Structure (SMILES)	PARP1 L713F-nLuc/akaLuc ratio
CNCCN(C)Cc1c[nH]nc1-c1ccc(O[C@H]2C[C@H](OCCC3CCOCC3)C2)cc1	0.64 (inactive)
CCCCCC1CC1CC1CC1CCCCCCCC(=O)OC (centres undefined)	1 (inactive)
O=C(O)c1ccc(Nc2ncc3c(n2)-c2ccc(Cl)cc2C(c2c(F)cccc2F)=NC3)cc1	1.87 (inactive)
CC(C)NC(=O)COc1cccc(-c2nc(Nc3ccc4[nH]ncc4c3)c3ccccc3n2)c1	0.38 (inactive)
Cn1cc(-c2cn3nccc3c(-c3cnn([C@]4(CC#N)C[C@@H](C#N)C4)c3)n2)cn1 [Ropsacitinib]	1.02 (inactive)
Nc1nc2[nH]cnc2c(=S)[nH]1 [Thioguanine]	1.03 (inactive)
O=C(Nc1ccc(C(F)(F)F)cc1)Nc1ccc(S(=O)(=O)N2CCC[C@H]2C(=O)Nc2ccccc2)cc1	0.728 (inactive)
CCc1cc2c(cc1N1CCC(N3CCOCC3)CC1)C(C)(C)c1[nH]c3cc(C#N)ccc3c1C2=O	2.06 (inactive)
CCCCCOC(=O)Nc1nc(=O)n([C@@H]2O[C@H](C)[C@@H](O)[C@H]2O)cc1F [Capecitabine]	0.759 (inactive)
CNS(=O)(=O)C[C@H]1CC[C@H](N(C)c2[nH]cnc3nccc2-3)CC1 [Oclacitinib (maleate)]	0.749 (inactive)
CN(C)CCCCCCNC(=O)c1cccc(-c2cc(O)c3ncccc3c2)c1	0.363 (inactive)
NCCNc1ccc(NCCN)c2c1C(=O)c1ccncc1C2=O [Pixantrone Maleate]	1.15 (inactive)
O=c1[nH]c(N2CCC3(CC2)CN(CCO)c2cc(F)cc(F)c23)nc2c1CCCC2	0.755 (inactive)
COc1cccc2c1c(O)c(C(=O)N(C)c1ccc(C(F)(F)F)cc1)c(=O)n2C [Tasquinimod]	1.12 (inactive)
O=c1c(O)c(-c2ccc(O)c(O)c2)oc2cc(O)c(O)c(O)c12 [Quercetagetin]	0.792 (inactive)
Cc1cc(Nc2cc(N3CCN(C)CC3)nc(Nc3ccc([N+](=O)[O-])cc3)n2)n[nH]1	1.52 (inactive)
O=C1CCC(N2C(=O)c3ccccc3C2=O)C(=O)N1 (centres undefined) [Thalidomide]	0.757 (inactive)
COc1cc(Nc2ncc3c(n2)-c2ccc(Cl)cc2C(c2c(F)cccc2OC)=NC3)ccc1C(=O)O [Alisertib (MLN8237)]	1.12 (inactive)
Cc1ncccc1-c1cnc(NCc2c(F)ccc3c2CCO3)n2cnnc12	1.39 (inactive)
C[C@H](Nc1cc(-c2cnn(C)c2)cc(Nc2cnccn2)n1)c1ccc(F)cc1 [Ilginatinib (maleate)]	0.614 (inactive)

Structure (SMILES)	PARP1 L713F-nLuc/akaLuc ratio
CC(C)N(C[C@H]1O[C@@H](n2cnc3c(N)ncnc32)[C@H](O)[C@@H]1O)[C@H]1C[C@@H](CCc2nc3cc(C(C)(C)C)ccc3[nH]2)C1 [Pinometostat]	0.649 (inactive)
COc1cccc(-n2c(=O)[nH]c3cc(Cl)n(-c4ccc(-c5cccc(OC)c5O)cc4)c3c2=O)c1	0.814 (inactive)
Nc1nc2cc(CC[C@H]3C[C@@H](n4ccc5c(N)ncnc54)[C@H](O)[C@@H]3O)ccc2cc1Br	0.465 (inactive)
C/C=C(\CC[C@@H](C)[C@H]1CC[C@H]2[C@@H]3CC=C4C[C@@H](O)CC[C@]4(C)[C@H]3CC[C@]12C)C(C)C [Fucosterol]	1.04 (inactive)
CN1CC[C@@H](NC(=O)Nc2ccc(C#N)cc2)C[C@@H]1c1nc2ccccc2[nH]1	0.89 (inactive)
NC(=O)c1ccc[n+]([C@@H]2O[C@H](CO)[C@@H](O)[C@H]2O)c1 [Nicotinamide riboside (chloride)]	1.17 (inactive)
O=C(c1cccc(Cl)c1F)N1CCN(Cc2cccc(Nc3nccs3)n2)CC1	1.61 (inactive)
O=C(c1cc(Cn2c(=O)[nH]c(=O)c3c(F)cccc32)ccc1F)N1CCN(c2ncccn2)CC1 [Senaparib]	3.98 (active)
Cc1ccc(-n2nc(C(C)(C)C)cc2NC(=O)Nc2ccc(OCCN3CCOCC3)c3ccccc23)cc1 [Doramapimod (BIRB 796)]	0.671 (inactive)
COc1cc(C(=O)N2C[C@H](N)CC[C@@H]2C)cc2nc(-c3cc4cccnc4n3CC3CC3)n(C)c12 [BMS-P5 (free base)]	0.878 (inactive)
O=C(O)CNC(=O)C1=C(O)CCN(Cc2ccc(Oc3ccc(Cl)cc3)nc2)C1=O	1.22 (inactive)
Cc1cc(C)c(CNC(=O)c2cc(-c3ccc(CN4CCOCC4)cc3)cc3c2cnn3C2CCCC2)c(=O)[nH]1	1.16 (inactive)
COc1nn(C)cc1Nc1nccc(-c2c[nH]c3c(NC(=O)[C@@H](C)N4CCN(C)CC4)cccc23)n1 [Golidocitinib]	0.637 (inactive)
CCCCCCCCc1ccc(CCC(N)(CO)CO)cc1 [Fingolimod (FTY720) HCl]	0.577 (inactive)
Cc1cc(CN)cc(C)c1-c1ncn(C)c1-c1ccnc2cc(F)ccc12 [BI-9321 (trihydrochloride)]	0.66 (inactive)
CCCCCCCCCCCCCC(=S)NCCCC[C@H](NC(=O)OCc1ccccc1)C(=O)Nc1ccccc1 [Thiomyristoyl]	1.08 (inactive)
CC(C)N(CCCNC(=O)Nc1ccc(C(C)(C)C)cc1)C[C@H]1O[C@@H](n2ccc3c(N)ncnc32)[C@H](O)[C@@H]1O	2.19 (inactive)
COc1cc(OC)c(/C=C/S(=O)(=O)Cc2ccc(OC)c(NCC(=O)O)c2)c(OC)c1	0.583 (inactive)
C[C@@H]1CCN(C(=O)CC#N)C[C@@H]1N(C)c1ncnc2[nH]ccc12 [Tofacitinib]	0.723 (inactive)
